PubChem BioAssay (Tox21)
Results filed as inconclusive are left out. A number with no mark means an inactive call. Active and inactive are the calls of the source. The call rests on the fitted dose curve; in most records, active means well fitted inhibition curve with a large enough effect in the repeat runs; inconclusive means weak or mixed curves, or effect the other way; inactive means no such curve, though single readings can be large or run the other way.

biological target: Androgen receptor (Homo sapiens) (UniProt P10275); experiment: qHTS assay to identify small molecule antagonists of the androgen receptor (AR) signaling pathway using the MDA cell line (AID 743042; further: nearly all actives have a fitted effect of over 55% in size); settings: MDA-kb2 AR-luc, MMTV luciferase, R1881 antagonist, 16 h; series mostly up to 70.3 µM; activity change, negative = inhibition: at the top concentration
In short: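 MDA-kb2 breast carcinoma cells carrying MMTV-luciferase (AR/GR responsive) were co-treated with compounds and the agonist R1881 for 16 h at 37C. Inhibition read as ONE-Glo luminescence; CellTiter-Fluor fluorescence measured in parallel for cytotoxicity.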
On the % scale 0 is the no-effect control and ±100 the full control effect; potency means the concentration at half of the fitted maximal effect.

Androgen receptor (Homo sapiens), sequence (P10275 whole entry, looked up): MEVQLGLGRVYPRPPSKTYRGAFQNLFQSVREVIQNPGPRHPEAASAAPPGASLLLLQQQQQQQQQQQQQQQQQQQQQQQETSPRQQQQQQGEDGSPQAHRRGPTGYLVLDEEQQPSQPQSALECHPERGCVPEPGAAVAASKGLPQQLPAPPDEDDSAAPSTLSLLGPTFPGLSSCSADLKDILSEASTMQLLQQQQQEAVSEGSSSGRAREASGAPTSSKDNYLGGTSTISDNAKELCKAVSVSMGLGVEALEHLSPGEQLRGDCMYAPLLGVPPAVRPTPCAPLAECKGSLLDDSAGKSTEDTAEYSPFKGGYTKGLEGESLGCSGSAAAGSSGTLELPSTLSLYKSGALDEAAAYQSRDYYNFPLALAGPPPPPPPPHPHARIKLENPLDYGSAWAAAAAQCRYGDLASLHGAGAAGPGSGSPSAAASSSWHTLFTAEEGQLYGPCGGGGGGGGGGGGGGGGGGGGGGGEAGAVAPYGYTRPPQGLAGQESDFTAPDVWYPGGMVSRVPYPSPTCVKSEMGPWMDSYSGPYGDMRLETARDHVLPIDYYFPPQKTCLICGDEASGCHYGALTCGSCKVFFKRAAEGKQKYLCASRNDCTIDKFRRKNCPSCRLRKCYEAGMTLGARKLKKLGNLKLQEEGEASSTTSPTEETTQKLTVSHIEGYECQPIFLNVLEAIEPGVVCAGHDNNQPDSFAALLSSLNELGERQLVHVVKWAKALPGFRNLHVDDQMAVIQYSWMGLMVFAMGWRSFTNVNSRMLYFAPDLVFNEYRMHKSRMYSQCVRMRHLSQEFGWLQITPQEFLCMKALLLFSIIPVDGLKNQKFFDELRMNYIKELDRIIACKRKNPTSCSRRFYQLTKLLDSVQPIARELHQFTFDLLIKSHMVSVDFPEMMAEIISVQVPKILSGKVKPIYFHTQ

Structure (SMILES) | activity change, negative = inhibition | Potency
C=CC(=O)NCNC(=O)C=C | -15.5% | 
Cc1ccccc1C(=O)Nc1cccc(OC(C)C)c1 | -9.45% | 
CCOC(=O)COc1cc(-c2nn(C)c(OC(F)F)c2Cl)c(F)cc1Cl | 1.21% | 
Nc1ccc([N+](=O)[O-])cc1[N+](=O)[O-] | 1.16% | 
COC1=CC(=O)O[C@@H](CCc2ccccc2)C1 | 4.5% [at 95 µM] | 
CS/C(C)=N/OC(=O)N(C)SN(C)C(=O)O/N=C(\C)SC | -10.3% | 
CCCCCC[N+](=O)[O-] | 0.29% [at 95 µM] | 
NCCCNCCCN | -0.0343% [at 95 µM] | 
C/C(=C\c1ccccc1)[N+](=O)[O-] |  | 27.3 µM (active)
